Measurements published in the supplement of paper PMC3334620.
The full ranking holds about 33,000 sequences; the median of “E-score (-0.5 to 0.5)” is about -0.013, and the highest 2% start at about 0.3. This excerpt belongs to a sample that is enriched for the highest values.

Biological target: T1, Msn1 (UniProt P22148)
T1 sequence: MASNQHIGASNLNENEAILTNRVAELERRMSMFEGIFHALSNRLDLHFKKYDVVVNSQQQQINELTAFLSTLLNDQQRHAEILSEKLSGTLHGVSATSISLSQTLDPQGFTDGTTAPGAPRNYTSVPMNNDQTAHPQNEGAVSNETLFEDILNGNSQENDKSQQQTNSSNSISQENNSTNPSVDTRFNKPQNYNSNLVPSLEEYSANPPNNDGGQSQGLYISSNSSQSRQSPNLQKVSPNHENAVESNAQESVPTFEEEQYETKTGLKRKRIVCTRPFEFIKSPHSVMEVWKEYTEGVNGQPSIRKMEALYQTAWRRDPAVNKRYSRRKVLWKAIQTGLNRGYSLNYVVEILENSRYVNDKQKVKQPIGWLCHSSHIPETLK
Assay: PBM E-score (8-mer binding enrichment) (E-score (-0.5 to 0.5)); higher = stronger / more preferred TF binding
Conditions: protein concentration: 200 nM; construct: GST-full length
Description: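 Universal 'all 10-mer' protein binding microarrays (Agilent AMADID 015681) probed with GST-tagged S. cerevisiae TFs (full-length or DBD) made by in vitro transcription/translation (PURExpress), about 100-200 nM. Bound TF was detected with fluorescent anti-GST. Each ungapped 8-mer (which stands for itself and its reverse complement) is scored by the PBM enrichment score (E-score), a modified Wilcoxon-Mann-Whitney statistic from -0.5 to +0.5, computed with the Universal PBM Analysis Suite. Scale: above 0.35 generally sequence-specific binding.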

Row | Sequence | PBM E-score
1 | CCCATGTC | 0.316
2 | ATTAGTCC | 0.349
3 | GAGGACCC | -0.218
4 | GTGCCTGA | -0.25
5 | GTCGACAC | 0.141
6 | CTAGCTCA | -0.0294
7 | GTCGGGTA | 0.0767
8 | GTGTACCA | 0.189
9 | TACATGTA | 0.247
10 | AGGTACCA | -0.036
11 | AATTAATT | 0.168
12 | ACTGACCT | -0.063
13 | CAGACACA | 0.28
14 | ATCGGACG | 0.00151
15 | TACGGGGA | -0.11
16 | CCAAGAAA | 0.0697
17 | TACCGGGA | 0.148
18 | AAGCGGAC | 0.014
19 | GAGATGAA | 0.024
20 | CATTTGCA | 0.0736
21 | GCATCCAA | -0.225
22 | CAGGCGGA | 0.223
23 | CTTGAGAC | 0.0475
24 | AGTCGCTA | -0.0278
25 | AACCTGGT | 0.00051
26 | ACATTAAG | 0.32

Row | Sequence | PBM E-score
27 | TGGTCTAA | -0.0904
28 | CCTGCGGA | 0.00937
29 | CGACATAC | 0.281
30 | TCTGTCCA | 0.363
31 | AGGAATTC | -0.0844
32 | AAAGACAA | 0.418
33 | ATAAGACA | 0.264
34 | CGTCTGCA | 0.0663
35 | GACATTGC | 0.434
36 | CGCAAAGC | 0.0415
37 | GATTAATA | 0.143
38 | ATATGTCG | 0.379
39 | ATGTCCAA | 0.485
40 | ATGTGTCC | 0.438
41 | CCTCTCGA | -0.12
42 | ACATGGAT | 0.162
43 | AAGGACAA | 0.485
44 | GACTGCAA | -0.16
45 | GCCTACCA | -0.174
46 | ATAGACGA | 0.0929
47 | ACTGTCTC | -0.00421
48 | AACGACAG | -0.0454
49 | AACATATC | 0.0631
50 | CTGTCCAC | 0.184
51 | CAGAATGC | -0.094
52 | GTTACAAA | 0.158

Row | Sequence | PBM E-score
53 | GACAAGGA | 0.311
54 | TGAGACAA | 0.397
55 | GAAATCTA | -0.139
56 | ATTTGGAG | -0.0358
57 | CGGGGACC | -0.1
58 | CTGCCCTC | -0.329
59 | CGGCTTAC | 0.051
60 | AGTTGTCC | 0.441
61 | GTGTGACA | 0.17
62 | CAGGACCA | -0.0434
63 | ACTAGACG | 0.112
64 | ATTTGTAC | 0.46
65 | GTGGTACA | 0.13
66 | ACGAGACA | 0.275
67 | CCGAACAG | 0.0877
68 | CAATGTCA | 0.262
69 | CCGAACCC | -0.146
70 | ACGTACAA | 0.234
71 | TGGGGACA | 0.433
72 | CATATGAC | 0.143
73 | ATGTCCTC | 0.481
74 | CCTCAAGC | -0.277
75 | AGGACACT | 0.358
76 | TACATCTA | 0.105
77 | ACCTAACG | -0.203
78 | CTAAGTCC | -0.0602

Row | Sequence | PBM E-score
79 | GAGAACTC | -0.162
80 | ACCACAGA | 0.0742
81 | ACATATTG | 0.321
82 | GACATCCC | 0.374
83 | GCGGGCAC | -0.0424
84 | CCCAGCAC | -0.148
85 | GTAATATA | 0.191
86 | AATATTAA | 0.318
87 | CATCAGTA | 0.0122
88 | AATAATAA | 0.132
89 | CTTAGCAC | -0.0653
90 | CCGAGACC | -0.0572
91 | AGCAAAGC | -0.143
92 | CACATACC | 0.0401
93 | GAACGTCC | 0.206
94 | AGTAGGGG | -0.202
95 | AATATTGT | 0.35
96 | CACATGAC | -0.0252
97 | GCTACACC | -0.162
98 | GATTGTGA | 0.0853
99 | AGGCATGA | -0.183
100 | ATCTTCCA | -0.148
101 | TCTTGTCA | 0.238
102 | AAACGTCC | 0.317
103 | GACATACC | 0.4
104 | ACAGTCGA | -0.0747

Row | Sequence | PBM E-score
105 | AGATTGTA | 0.091
106 | ACTGGACA | 0.374
107 | TATGTCGA | 0.289
108 | AGGTCACC | -0.0357
109 | TGTCTCAA | 0.384
110 | AGCCCTCG | -0.123
111 | GTAGACGA | 0.115
112 | ACGTTGCC | -0.241
113 | CCGATTTA | 0.109
114 | CCGGGATC | 0.0583
115 | AGTTTTTC | 0.0155
116 | CCCGAGAA | 0.0155
117 | CCCTATAC | -0.129
118 | ACTGAGCT | -0.0939
119 | ACAACGGG | 0.161
120 | TGTCTGAA | 0.364
121 | GTTGGAAA | 0.165
122 | CCGAGATC | 0.0634
123 | GATTCCGC | 0.0634
124 | ATCCCGGG | 0.0417
125 | ATCCCTGC | -0.24
126 | TGAAGACA | 0.328
127 | AATTTTGC | 0.0375
128 | CCCGTAAG | -0.117
129 | CATGCAGA | -0.0066
130 | TCACAAAA | 0.119

Row | Sequence | PBM E-score
131 | ATGTACCA | 0.316
132 | ATCCGGAA | 0.215
133 | ATGTCCAG | 0.457
134 | AGCGGACA | 0.359
135 | GGTGTCAC | -0.0252
136 | GTATGTTA | 0.0222
137 | GAAAGACA | 0.227
138 | ATCTTTGG | -0.0763
139 | AAGACAAA | 0.45
140 | GGGACAAC | 0.375
141 | ACGGACAT | 0.473
142 | GGTCGGTA | 0.0288
143 | CGACCTGA | 0.0583
144 | CTTAGAGA | -0.00262
145 | AATCTTGG | 0.0184
146 | GACATAAC | 0.396
147 | CGCAAACA | 0.143
148 | ATAAAATC | 0.0924
149 | GCCCATGA | -0.081
150 | CAACGGAC | 0.121
151 | ATAGGACC | -0.11
152 | TAGACAGA | 0.177
153 | CACCATAG | -0.153
154 | AGTCCACG | -0.059
155 | ACACATAG | 0.0311
156 | GATTGTAA | 0.0176

Row | Sequence | PBM E-score
157 | GTGACTGA | 0.0999
158 | CATATTAG | 0.193
159 | CGTGTCGC | 0.202
160 | CAAGGACA | 0.484
161 | GAATGTCA | 0.373
162 | ACGTGTCT | 0.16
163 | ATCAGGAC | 0.307
164 | ATCTTGTC | 0.246
165 | ATATGACA | 0.304
166 | TAGACATA | 0.41
167 | CAATAGCA | -0.168
168 | CTACCAAA | -0.0795
169 | ACCGGTAA | -0.0138
170 | ATCCCGAT | 0.125
171 | ACCCGCGC | 0.0994
172 | ATTCGGAA | 0.167
173 | GCACATGA | -0.0829
174 | ACCGAATG | -0.0786
175 | GACGTCCA | 0.207
176 | ACGAATCA | 0.13
177 | GTCCCACA | 0.319
